# High-throughput results (PubChem BioAssay)
# The sample as a whole holds a higher share of hits than the screen did.
# Cycloheximide cs: counter-screen hit for Shiga toxin inhibitors, cycloheximide; cell reporter, cycloheximide protein synthesis inhibition counterscreen; max response, %; hit rate 12% among 300,000; in the data active = max response mostly above about 13%, no sharp cut-off; inactive = mostly below about 14%; note: read at 38.3 µM for the half of the compounds with a filed dose
# TbPYK inhibitor: blocks Trypanosoma brucei pyruvate kinase | Q57TT1 | hit rate 0.12% among 410,000 | TbPYK enzyme, Kinase-Glo Plus ATP luminescence, 45 min | Potency, µM (titrated, usually from 76.8 µM), hits mostly inhibitors; note: nearly all actives have a fitted effect of over 50% in size
#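 Screened from lowest to highest concentration, compounds were pinned into TbPYK/substrate mixtures, and ADP (130 uM final) was added. Plates sat at room temperature for 45 min prior to Kinase-Glo Plus detection by luminescence.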
# LmPK inh: LmPK (Leishmania mexicana) enzyme inhibition. Q27686. purified LmPK, Kinase-Glo ATP luminescence, 1 h. Potency, µM (doses to about 57.5 µM), most hits filed as inhibitors. hit rate 0.37% among 290,000
# Target sequence (Q27686 whole entry, looked up): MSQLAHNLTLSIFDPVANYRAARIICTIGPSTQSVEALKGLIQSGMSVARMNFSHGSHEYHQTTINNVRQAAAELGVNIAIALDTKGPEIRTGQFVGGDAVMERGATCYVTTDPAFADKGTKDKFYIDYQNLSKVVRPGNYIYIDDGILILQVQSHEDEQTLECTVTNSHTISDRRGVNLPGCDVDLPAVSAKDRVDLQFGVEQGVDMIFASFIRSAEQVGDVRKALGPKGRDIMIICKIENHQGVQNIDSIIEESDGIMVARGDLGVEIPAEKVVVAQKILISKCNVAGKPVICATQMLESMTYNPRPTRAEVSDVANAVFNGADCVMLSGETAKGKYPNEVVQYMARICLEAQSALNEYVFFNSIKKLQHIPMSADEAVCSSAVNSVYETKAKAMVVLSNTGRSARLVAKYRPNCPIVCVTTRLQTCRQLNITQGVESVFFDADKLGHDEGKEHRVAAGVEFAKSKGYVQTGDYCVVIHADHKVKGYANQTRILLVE
#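 Pyruvate kinase activity monitored as ATP production (luciferase luminescence). Conditions: 0.1 nM enzyme, 0.5 mM PEP, 0.1 mM ADP, 1 h, RT; normalized against uninhibited and no-enzyme wells.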
# Shiga inhibitor: inhibitors of Shiga toxin in Vero cells; Vero cells, Shiga toxin protein synthesis inhibition reporter; hit rate 9.2% among 290,000; inhibition, % at 38.7 µM; in the data active = inhibition mostly above about 28%, no sharp cut-off; inactive = mostly below about 43%
# Sm TGR inh: blocks Schistosoma mansoni thioredoxin glutathione reductase; Q962Y6; purified TGR, DTNB reduction, TNB absorbance 405 nm; Potency, µM (series often up to 114 µM), most hits filed as inhibitors; hit rate 3% among 360,000; AID 485364; note: nearly all actives have a fitted effect of over 60% in size
#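 First, TGR (20 nM dispensed) and NADPH were mixed with compound. Second, a 15 min room-temperature incubation followed. Third, further NADPH and then DTNB were added to start the reaction. Finally, TNB absorbance was monitored kinetically.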
# Giardia FBPA inh: blocks Giardia fructose-bisphosphate aldolase activity | purified Giardia FBPA | Potency, µM (top dose mostly 59.6 µM), actives largely listed as inhibitors | hit rate 0.71% among 290,000 | AID 2451; note: nearly all actives have a fitted effect of over 55% in size
#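 40 nM FBPA preincubated 10 min at RT with compound (up to 57.5 uM final), then substrate plus GAPDH/TPI/NAD/arsenate coupling and diaphorase/resazurin added. Fluorescence read after 20 min at RT, 525/598 nm.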
# Numbers stand for hits; - = inactive; ? = inconclusive; . = not tested or not shown; [ ] = another dose, or the depositor's remark. Unless noted, calls come from the whole dose curve; as a rule, active = well fitted curve in the direction sought with a large enough effect; inconclusive = small, poorly fitted or top-dose-only effect, or another doubt; inactive = no such curve, though single readings can be large; an effect the other way counts as inactive or inconclusive.
SMILES,Cycloheximide cs,TbPYK inhibitor,LmPK inh,Shiga inhibitor,Sm TGR inh,Giardia FBPA inh
O=C(COC(=O)c1ccc2ncsc2c1)Nc1ncc(Cl)cc1Cl,37,-,-,-,-,-
Cc1nn(-c2cc(C(F)(F)F)ccc2Cl)c2nc(C(Cl)(Cl)Cl)[nH]c(=O)c12,-,-,-,-,20µM,-
O=C1c2ccccc2C(=O)N1CCOc1cccc(Br)c1,28,-,-,52,-,.
Cc1ccc(CNC(=O)CNS(=O)(=O)c2ccc3c(c2)C(C)(C)C(=O)N3C)cc1,-,-,-,-,-,-
C/C=C/c1ccc(OCCOc2cccc3cccnc23)c(OC)c1,22,-,-,-,-,-
Cc1c(C(=O)N(Cc2ccco2)Cc2ccccc2Cl)oc2ccc(F)cc12,.,-,.,.,-,.
CCOc1ccc(/C=C/c2nc(C#N)c(Nc3ccc(OC)cc3)o2)cc1,.,-,.,.,-,.
CCOC(=O)c1c[nH]n(-c2ccc(C)cc2)c1=O,20.9,-,-,48.2,-,?
COCc1ccc(C(=O)NC2CCCc3c2cnn3-c2ccc(C)c(C)c2)o1 (stereo not drawn),26,-,-,-,-,-
Cc1ccc(C)c(NCc2ccccc2CO)c1,-,-,-,-,-,-
Cc1cc(C(=O)N/N=C/c2ccccn2)n[nH]1,18,-,-,-,.,?
COc1cc(/C=C2\CCC(C3CCCC3)C2=O)ccc1OC(C)C (stereo not drawn),-,-,-,-,-,-
O=S(=O)(c1ccc(NC(=S)Nc2ccc3c(c2)OCO3)cc1)N1CCOCC1,36.7,-,-,63.6,?,-
O=C1NC(=S)S/C1=C/c1ccc(N2CCOCC2)o1,-,?,?,-,3.5µM,?
COc1cc2c(cc1OC)C1(O)C(=O)c3ccc(O)c(C(=O)O)c3OC1CO2 (stereo not drawn),.,.,.,.,.,-
COc1ccc(CC(=O)NCC(c2cccs2)S(=O)(=O)c2ccc(Cl)cc2)cc1 (stereo not drawn),.,-,.,.,11µM,.
CC(C)(C)OC(=O)N1CCN(C(=O)c2[nH]cnc2C(=O)Nc2nccs2)CC1,.,-,.,.,-,.
Cc1cccc(Nc2nnc(SCC3CCCCO3)s2)c1C (stereo not drawn),54,-,-,66,-,-
COc1ccc(CNC(=O)Cn2nnc(-c3ccc(C(F)(F)F)cc3)n2)cc1,.,-,.,.,-,.
O=C(CCc1ccccc1)NCc1ccc(F)cc1,-,-,-,-,-,-
Cc1ccc(CNC(=O)/C=C/C(=O)O)cc1,-,-,-[11.5 µM],-,-,-
O=C(Cn1c(=O)n(Cc2ccco2)c(=O)c2sc3ccccc3c21)Nc1ccc(F)cc1F,.,-,.,.,-,.
COc1ccc(-c2cn3cc(C)ccc3n2)cc1OC,33,-,16µM,55,-,-
CCCCOC(=O)Nc1nnc(-c2ccccc2OC)s1,-,-,-,-,-,-
C/C(=N\NC(=O)C1CC1)c1ccc(NC(=O)c2ccc(Br)o2)cc1,24,.,-,55,.,-
SMILES,Cycloheximide cs,TbPYK inhibitor,LmPK inh,Shiga inhibitor,Sm TGR inh,Giardia FBPA inh
COc1ccc(/C=N/Nc2nnc(C)n2N)cc1OC,-,-,-,-,-,22.3µM
O=C(c1ccc(F)cc1)c1ccc(N2CCCC2)cc1,63,-,-,151,-,-
Cc1ccc(NC(=O)CNC(=O)N2CC(=O)Nc3ccccc32)cc1F,-,-,-,-,-,-
Cc1ccc(NC(=O)Nc2cnccn2)cc1,62.8,-,-,71.7,-,-
c1cnc2ccc(-c3ccc4ncccc4c3)cc2c1,26.7,-,-,.,-,-
Cc1ccc(/C=C/C(=O)NCCCN2CCN(CCCNC(=O)/C=C/c3ccc(C)o3)CC2)o1,-,-,-,-,-,-
Cc1cc(/C=C2\Cc3ccccc3C2=O)c(C)n1-c1ccccc1,80,-,-,159,-,?
CCn1ccc2c(OCC(=O)Nc3ccc(OC)cc3OC)cccc2c1=O,.,-,.,.,-,.
CC(C)(C)n1ncc2c(=O)n(Cc3cccc(Cl)c3)cnc21,33,-,-,46,-,-
Cc1ccc(NC(=O)c2cncc(Br)c2)nc1,27.7,-,-,78.7,-,.
CN(CCc1ccccn1)C(=O)CCC1CCCN(C(=O)NC2CCCCC2)C1 (stereo not drawn),-,-,-,-,-,-
CCN(C(=O)COC(=O)c1cc(C)n(-c2ccc(F)cc2)c1C)C1CCS(=O)(=O)C1 (stereo not drawn),-,-,-,-,-,-
O=C(O)CCc1ccc(-c2ccccc2)n1CC1CCCO1 (stereo not drawn),-,-,-,-,-,-
N/C(=N\OC(=O)C(c1ccccc1)c1ccccc1)c1ccccn1,22,-,-,49,-,-
c1ccc(CSc2ccc(-c3ccco3)nn2)cc1,26,-,-,-,22µM,-
COc1cccc(COC(=O)c2ccc3c(=O)n4c(nc3c2)CCC4)c1OC,.,-,.,.,-,.
O=C(NCCNC(=O)c1ccc([N+](=O)[O-])cc1)c1ccncc1,-,-,-,-,-,-
Cc1noc(C)c1C(=O)N1CCC2(CCCN(C(c3ccccc3)c3ccccc3)C2)CC1,.,-,.,.,.,-
CC(C)c1ccc(NC(=O)CCN2C(=O)[C@@H]3Cc4ccccc4CN3C2=O)cc1,-,-,-,-,-,.
O=C1CC(c2ccc3c(c2)OCO3)c2cc(O)ccc2O1 (stereo not drawn),-,.,.,-,.,-
Cc1ccc(C)c(NC(=O)CN(C)C(=O)c2ccc(-c3ccc(Cl)cc3)o2)c1,.,-,.,.,?,.
COC(=O)C(CC(=O)c1ccc(Br)cc1)n1ccnc1 (stereo not drawn),-,.,10µM,-,0.28µM,?
O=C(Nc1ccc(NC(=O)C2CCCCC2)cn1)c1ccco1,39,-,-,-,-,-
O=C(N=C1c2ccccc2CN1c1cccc(Cl)c1)c1cccnc1,34,-,-,26,-,-
O=[N+]([O-])c1cccc(-c2ccc(C(=S)N3CCN(c4ccccc4)CC3)o2)c1,-,-,-,-,-,-
O=c1c2cc3c(=O)n(-c4ccccc4O)c(=O)c3cc2c(=O)n1-c1ccccc1O,27,-,-,106,-,-
CCOC(=O)c1ccc(NC2OC(=O)c3ccccc32)cc1 (stereo not drawn),14.5,-,-,-,-,-
CCC(CC)C(=O)Nc1nnc(S(=O)(=O)N(C)c2cc(C)cc(C)c2)s1,.,-,.,.,-,.
CC(C)CCNC(=O)CN(C(=O)CCC(=O)Nc1ccccn1)c1ccc2c(c1)OCCO2,21.6,-,-,55.8,-,-
